{"source": "PubChem BioAssay (NCATS)", "note": "Inconclusive results are not listed. Unmarked numbers belong to inactive results. Active and inactive are the calls of the source. Calls follow the shape of the dose curve; as a rule, active = well fitted cell-killing curve with a large enough effect; inconclusive = small, poorly fitted or top-dose-only effect; inactive = no such curve, though single readings can be large or run the other way. Potency is read from the fitted curve at half-maximal effect.", "data": [{"experiment": "qHTS of pediatric cancer cell lines to identify multiple opportunities for drug repurposing: Primary screen for NB-EBc1 cells (AID 1347095);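 as to activity change, negative = cytotoxic: plate controls were DMSO neutral control for no effect and bortezomib for full effect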", "conditions": "NB-EBc1 neuroblastoma viability, CellTiter-Glo luminescence, 48 h; series mostly up to 46 µM; activity change, negative = cytotoxic: at the top concentration", "outline": "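Luminescence from CellTiter-Glo served as readout of metabolically active cells after 48 h compound exposure. Titrations: MIPE 11-point, from 0.78 nM; NPC 8-point, from 0.59 nM (final). Concentration-response curves came straight from the primary screen.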", "values": [{"compound": "O=C(Nc1ccc(Oc2ccc(Cl)cc2)c(Cl)c1)c1cc(I)cc(I)c1O", "Potency": "26.6 µM (active)"}, {"compound": "OC[C@H]1O[C@@H](n2cnc3c(=S)nc[nH]c32)[C@H](O)[C@@H]1O", "Potency": "1.33 µM (active)"}, {"compound": "CC(C)(C)CC(C)(C)c1ccc(O)c(Cc2ccc(Cl)cc2Cl)c1", "Potency": "13.3 µM (active)"}, {"compound": "CCOC(=O)[C@H](CCc1ccccc1)N[C@@H](C)C(=O)N1Cc2ccccc2C[C@H]1C(=O)O", "activity change, negative = cytotoxic": "11%"}, {"compound": "C[C@@H](CN(C)C)CN1c2ccccc2Sc2ccccc21", "activity change, negative = cytotoxic": "-16.9%"}, {"compound": "O=C(OCC(O)CO)c1ccccc1Nc1ccnc2cc(Cl)ccc12", "note": "(stereo not given)", "activity change, negative = cytotoxic": "21.4%"}, {"compound": "C#C[C@]1(O)CC[C@H]2[C@@H]3CCc4cc(OC5CCCC5)ccc4[C@H]3CC[C@@]21C", "activity change, negative = cytotoxic": "-27.5%"}, {"compound": "COc1cc2c(cc1OC)C(C(C(=O)N(CCc1ccc(OC)c(OC)c1OC)CCc1ccc(OC)c(OC)c1OC)c1ccccc1)=NCC2", "note": "(stereo not given)", "activity change, negative = cytotoxic": "-2.6%"}, {"compound": "O=C1OC2(c3ccc(O)cc3Oc3cc(O)ccc32)c2ccccc21", "activity change, negative = cytotoxic": "15.5%"}, {"compound": "COc1cc(C(=S)N2CCOCC2)cc(OC)c1OC", "activity change, negative = cytotoxic": "1.89%"}, {"compound": "C=C(CC)C(=O)c1ccc(OCC(=O)O)c(Cl)c1Cl", "Potency": "21.1 µM (active)"}, {"compound": "CC(=O)OCC(=O)[C@@]12OC(C)(C)O[C@@H]1C[C@H]1[C@@H]3C[C@H](F)C4=CC(=O)C=C[C@]4(C)[C@@]3(F)[C@@H](O)C[C@@]12C", "activity change, negative = cytotoxic": "12.3%"}, {"compound": "CC(C)=CCC1C(=O)N(c2ccccc2)N(c2ccccc2)C1=O", "Potency": "21.1 µM (active)"}, {"compound": "CCn1cc(C(=O)O)c(=O)c2cnc(N3CCCC3)nc21", "activity change, negative = cytotoxic": "-3.37% [at 9.22 µM]"}, {"compound": "CC(C)NC[C@@H](O)COc1cccc2ccccc12", "activity change, negative = cytotoxic": "-2.59%"}]}]}
